Experiment [1] can be described thus: qHTS assay to identify small molecule agonists of the vitamin D receptor (VDR) signaling pathway - cell viability counter screen (AID 743224). Further: series mostly up to about 63 µM; nearly all actives have a fitted effect of over 50% in size. In short, it runs like this:
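VDR-bla cells were preincubated 4 h at 37C/5% CO2, then exposed to compounds for 16 h. After the 2 h room-temperature bla FRET read, CellTiter-Glo was added to the same wells and luminescence read after 30 min.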

A short description of experiment [2]: qHTS assay to identify small molecule antagonists of the vitamin D receptor (VDR) signaling pathway - cell viability counter screen (AID 743225). Further: nearly all actives have a fitted effect of over 50% in size. In short, it runs like this: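 Viability counter screen run in the same wells as the beta-lactamase reporter assay: HEK 293T VDR-UAS-bla cells, 16 h compound exposure at 37C with 3 nM (final) 1-alpha,25-dihydroxyvitamin D3. CellTiter-Glo luminescence, 30 min, room temperature.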

The nature of experiment [3]: qHTS assay to identify small molecule agonists of the NFkB signaling pathway (AID 1159509; active means well fitted curve in the direction sought with a large enough effect in the signal ratio in the repeat runs, not every such curve was filed as active; the % refers to the signal ratio; further: series mostly up to about 61 µM). In short, it runs like this: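 ME-180 NFkB-bla, 2,000 cells/well, overnight plating; cpd pinned in DMSO, 5 h 37 C; B/G FRET substrate 1.5 h RT; ex 405, em 460/530 nm.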
(In general: In qHTS, concentration-response curves come from the screen itself.)

The nature of experiment [4]: qHTS assay to identify small molecule agonists of the NFkB signaling pathway - cell viability counter screen (AID 1159515; calls by dose curve; further: series mostly up to about 61 µM; nearly all actives have a fitted effect of over 55% in size). The procedure, abridged:
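NFkB-bla ME-180 cells, 2,000/well, were plated overnight at 37 C, 5% CO2, then exposed to compounds in DMSO for 5 hr. After the bla FRET read, CellTiter-Glo was added to the same wells; luminescence was read after 30 min at room temperature.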

Experiment [5] in a line: qHTS assay to identify small molecule agonists of the endoplasmic reticulum stress response signaling pathway - cell viability counter screen (AID 1159517; calls by dose curve; further: series mostly up to about 61 µM; nearly all actives have a fitted effect of over 50% in size). In short, it runs like this:
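ESRE-bla HeLa cells, 1,500 per well, seeded overnight then treated with compounds for 5 hr at 37 C. After the beta-lactamase read, viability in the same wells is measured by CellTiter-Glo luminescence after 30 min at room temperature.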

Experiment [6] can be described thus: qHTS assay to identify small molecule antagonists of the retinoid-related orphan receptor gamma (ROR-gamma) signaling pathway - cell viability counter screen (AID 1159520). Further: nearly all actives have a fitted effect of over 50% in size. The procedure, abridged:
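Tet-on ROR gamma CHO cells were given compounds for 2 hr, then doxycycline hyclate at 1 uM final, and incubated 16 hr at 37 C. Viability was measured as ATP content by CellTiter-Glo luminescence.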

In experiment [7] the target is Nuclear receptor ROR-gamma (Homo sapiens) (UniProt P51449). Kind of experiment: qHTS assay to identify small molecule antagonists of the retinoid-related orphan receptor gamma (ROR-gamma) signaling pathway (AID 1159521). The procedure, abridged: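 Luminescence readout (ONE-Glo, 30 min RT) after 16 h doxycycline induction; loss of signal scored as antagonism. CHO cells with TET-inducible RORγ and RORE-LUC reporter; compounds added 2 h before 1 uM final doxycycline.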

A short description of experiment [8]: qHTS assay to identify small molecule agonists of the AP-1 signaling pathway - cell viability counter screen (AID 1159525; calls by dose curve; further: nearly all actives have a fitted effect of over 55% in size). In short, it runs like this:
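AP-1-bla ME-180 cells in Opti-MEM with 0.5% dialyzed FBS, compound exposure 5 h at 37 C in 15-point titration. Viability read in the same wells as ATP content by CellTiter-Glo luminescence, normalised to tetra-n-octylammonium bromide and DMSO controls.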

A short description of experiment [9]: qHTS assay to identify small molecule agonists of the AP-1 signaling pathway (AID 1159526; calls by dose curve).
The target in experiment [10] is Retinoic acid receptor RXR-alpha (Homo sapiens) (UniProt P19793). Kind of experiment: qHTS assay to identify small molecule agonists of the RXR signaling pathway (AID 1159527; calls by dose curve; further: nearly all actives have a fitted effect of over 35% in size). The procedure, abridged: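 Agonist mode; 9-cis retinoic acid positive control. HEK 293T UAS-bla reporter cells, 2% charcoal-stripped FBS, 16 hr compound exposure at 37 C/5% CO2. LiveBLAzer B/G FRET substrate 2 hr RT; ex 405, em 460/530 nm.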
Sequence of Retinoic acid receptor RXR-alpha (Homo sapiens) (P19793 whole entry, looked up): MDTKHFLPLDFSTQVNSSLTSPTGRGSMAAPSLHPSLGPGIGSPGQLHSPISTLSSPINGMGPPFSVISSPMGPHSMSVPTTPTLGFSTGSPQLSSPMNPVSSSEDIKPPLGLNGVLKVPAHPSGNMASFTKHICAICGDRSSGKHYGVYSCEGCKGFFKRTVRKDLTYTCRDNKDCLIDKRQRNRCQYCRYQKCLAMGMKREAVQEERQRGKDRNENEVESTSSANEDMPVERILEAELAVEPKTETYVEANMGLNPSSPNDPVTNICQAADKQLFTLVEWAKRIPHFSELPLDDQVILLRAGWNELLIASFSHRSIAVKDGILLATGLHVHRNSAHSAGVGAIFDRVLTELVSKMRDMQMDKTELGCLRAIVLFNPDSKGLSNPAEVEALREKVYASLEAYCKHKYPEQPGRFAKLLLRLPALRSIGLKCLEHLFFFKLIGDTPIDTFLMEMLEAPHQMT

The nature of experiment [11]: qHTS assay to identify small molecule agonists of the RXR signaling pathway - cell viability counter screen (AID 1159529). In short, it runs like this: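 Luminescence from CellTiter-Glo (30 min, RT) measured viability in the same wells as the beta-lactamase reporter readout. Cells: GeneBLAzer RXR-alpha HEK 293T, 2% charcoal-stripped FBS. Compound exposure 16 hr, 37 C.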

The nature of experiment [12]: qHTS assay to identify small molecule antagonists of the retinoid acid receptor (RAR) signaling pathway - cell viability counter screen (AID 1159551). Further: nearly all actives have a fitted effect of over 35% in size. In short, it runs like this:
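C3RL4 cells were seeded overnight at 37 C, then treated with compounds plus 1 uM (final) retinol for 6 h at 37 C. Viability was read as ATP by CellTiter-Glo luminescence after 30 min at room temperature.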

A short description of experiment [13]: qHTS assay to identify small molecule antagonists of the retinoic acid receptor (RAR) signaling pathway (AID 1159552; further: nearly all actives have a fitted effect of over 50% in size). The procedure, abridged: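 Luminescence from a RARE luciferase reporter in C3RL4 cells served as read-out. Cells received compounds together with 1 uM final retinol and incubated 6 hr at 37 C before detection reagent was added for 30 min at room temperature.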

A short description of experiment [14]: qHTS assay to identify small molecule agonists of the endoplasmic reticulum stress response signaling pathway (AID 1159516; active means well fitted activation curve with a large enough effect in the signal ratio in the repeat runs, not every such curve was filed as active; the % refers to the signal ratio). In short, it runs like this:
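CellSensor ESRE-bla HeLa cells, carrying a beta-lactamase reporter driven by the ER stress response element, were plated overnight and exposed to compounds for 5 hr at 37 C. Reporter activity was read as FRET substrate fluorescence after 2 hr at room temperature.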

The nature of experiment [15]: qHTS assay to identify small molecule agonists of the retinoic acid receptor (RAR) signaling pathway (AID 1159553). Further: potency means the concentration at half of the fitted maximal effect. In short, it runs like this:
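C3RL4 cells carrying a RARE luciferase reporter were plated overnight at 37 C, then exposed to compounds in DMSO for 6 hr at 37 C and 5% CO2. Luminescence was read 30 min after luciferase reagent addition at room temperature.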

The nature of experiment [16]: qHTS assay to identify small molecule antagonists of the estrogen related receptor (ERR) signaling pathway - cell viability counter screen (AID 1224818).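 Further: series mostly up to about 46 µM; viability measured after 17.5 h of compound exposure.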 The procedure, abridged: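 ERR reporter cells plated 6 h at 37 C/5% CO2, then compounds in DMSO pin-transferred and incubated 17.5 h at 37 C. Viability read as CellTiter-Fluor fluorescence after 30 min at 37 C.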

The nature of experiment [17]: qHTS assay to identify small molecule antagonists of the estrogen related receptor signaling pathway with the pleiotropic PPARgamma coactivator (PGC) cell viability counter screen (AID 1224822; further: series mostly up to about 46 µM). In short, it runs like this: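 PGC/ERR cells were seeded at 2,000 cells/well, rested 6 h at 37 C/5% CO2, then given compounds in DMSO by pin tool and incubated 17.5 h at 37 C. Viability came from CellTiter-Fluor fluorescence after 30 min.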

Results filed as inconclusive are left out. Unmarked numbers belong to inactive results. Calls of active or inactive are those of the source. Unless noted, the call rests on the fitted dose curve; in most records, active means well fitted curve in the direction sought with a large enough effect in the repeat runs; inconclusive means weak or mixed curves; inactive means no such curve, though single readings can be large; an effect the other way counts as inactive or inconclusive.

Take `CC(C)(O)CCc1ccccc1`: the Potency result in experiment [1], in experiment [2], in experiment [4], in [5], in experiment [6] and in experiment [7] was “inactive” throughout. Moreover, the Potency entry in experiment [8], in experiment [10], in experiment [11], in experiment [12] and in experiment [13] was “inactive” in each case. Further, the molecule was classed as inactive in experiment [3] and in [9].

In the case of `CCC(CO)(CO)[N+](=O)[O-]`, the Potency result in experiment [1], in [2], in experiment [4], in [5], in [6] and in [7] was “inactive” in each case. The Potency entry in experiment [8], in experiment [10], in experiment [11], in experiment [12] and in experiment [13] was “inactive” throughout. Also, the outcome in experiment [3] and in [9] was inactive.

On to `Nc1cccc2c(N)cccc12`, for which the Potency result in experiment [1], in [4], in experiment [14], in [7], in experiment [12] and in experiment [13] was “inactive” each time. Moreover, the outcome in experiment [3], in experiment [16] and in [17] was inactive. Moreover, in experiment [15], the Potency is 19.3 µM (active).

On to `COc1ccc(CCN(C)CCCN2CCc3cc(OC)c(OC)cc3CC2=O)cc1OC`, for which the Potency entry in experiment [1], in experiment [2], in experiment [4], in experiment [5], in experiment [6] and in experiment [7] was “inactive” throughout. The Potency result in experiment [8], in experiment [10], in experiment [11], in experiment [12] and in experiment [13] was “inactive” throughout. Besides, the molecule was called inactive in experiment [3] and in experiment [9].

On to `COc1ccc(C2C(=O)c3ccccc3C2=O)cc1`, for which the Potency entry in experiment [2], in experiment [4], in [14], in experiment [7], in experiment [10] and in [11] was “inactive” each time. In addition, the Potency result in experiment [12], in experiment [13] and in experiment [15] was “inactive” each time. The result in [3] and in experiment [9] was inactive.

As to `CC(=O)OCCC1CCCCC1`, the Potency result in experiment [1], in experiment [2], in [4], in [5], in experiment [6] and in experiment [7] was “inactive” each time. Moreover, the Potency result in experiment [8], in experiment [10], in [11], in experiment [12], in [13] and in experiment [15] was “inactive” throughout. For the same molecule, the outcome in experiment [3] and in [9] was inactive.

As to `CCN(CC)C(=O)N1CCN(C)CC1`, the Potency result in experiment [1], in experiment [2], in experiment [4], in [5], in experiment [6] and in experiment [7] was “inactive” in each case. Further, the Potency result in experiment [8], in experiment [10], in experiment [11], in [12], in experiment [13] and in [15] was “inactive” each time. Besides, the call in experiment [3] and in experiment [9] was inactive.

Consider `CCOCCC(=O)OCC`, for which the Potency result in experiment [1], in [2], in experiment [4], in experiment [5], in experiment [6] and in experiment [7] was “inactive” each time. The Potency entry in experiment [8], in experiment [10], in experiment [11], in [12], in experiment [13] and in experiment [15] was “inactive” in each case. Moreover, the call in experiment [3] and in experiment [9] was inactive.

Consider `COc1cc(NS(=O)(=O)c2ccc(N)cc2)nc(C)n1`, for which the Potency result in experiment [1], in experiment [2], in [4], in [5], in [6] and in experiment [7] was “inactive” throughout. In addition, the Potency result in experiment [8], in experiment [10], in experiment [11], in experiment [12] and in experiment [13] was “inactive” throughout. In addition, the call in experiment [3] and in [9] was inactive.

As for `Cc1cc(CCC(=O)OCCOCCOCCOC(=O)CCc2cc(C)c(O)c(C(C)(C)C)c2)cc(C(C)(C)C)c1O`, the call in experiment [3] and in experiment [9] was inactive. For the same molecule, the Potency result in experiment [4], in experiment [5], in experiment [6], in [7], in experiment [8] and in experiment [10] was “inactive” throughout. Moreover, the Potency result in [11], in experiment [12], in experiment [13] and in [15] was “inactive” each time.
